Screening results (PubChem)
Rows were chosen to be rich in hits. Some 4.1% of all compounds tested hit in one or more screens of this group.
hcDAF12 agonist – H. contortus DAF-12 activation, primary screen; HEK293 hcDAF-12 lit1-tk-luc reporter, luminescence; 0% DMSO, 100% Δ7-dafachronic acid; activation, % at 6.8 µM; 370,000 tested, 1.4% active;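 active = activation above the mean of all tested compounds plus 3 SD, cut at about 5.5% in these data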;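 note: 100% = response to 3 µM Δ7-dafachronic acid high control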
hgDAF-12 ag – activates the H. glycines DAF-12 receptor ligand-binding domain; activation, % at 6.8 µM; HEK293 GAL4-hgDAF12 UAS-luciferase reporter, agonist luminescence; normalized to butyrate control; 370,000 tested, 1.8% active;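 active = activation above a cutoff set at the mean of all screened compounds plus 3 SD, cut at about 10% in these data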;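 note: 0% = DMSO wells and 100% = sodium butyrate wells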
DAX1 inh-1 – inhibitors of DAX1 repression of SF-1 activated StAR promoter. inhibition, % at 6.8 µM. HEK293T StAR-luciferase reporter, SF-1/DAX-1 repression relief. 370,000 tested, 1.1% active. AID 652010;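 active = inhibition above the mean over all tested compounds plus 3 SD, cut at about 3.6% in these data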;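 note: 0% = DAX-1 cells with DMSO and 100% = cells lacking DAX-1 with DMSO; higher inhibition means more luminescence from relief of DAX-1 repression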
ssDAF12 agonist – activators of S. stercoralis DAF-12 nuclear receptor. HEK293 ssDAF-12/GRIP1 lit1-tk-luc reporter, luminescence; % of 3 µM dafachronic acid response. activation, % at 6.8 µM. 370,000 tested, 1% active. AID 652126;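 active = activation above the mean over all tested compounds plus 3 SD, cut at about 0.9% in these data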;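 note: 0% = DMSO-only wells and 100% = 3 µM delta7-dafachronic acid wells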
DAX1 inh-2 – inhibits human nuclear receptor DAX1. P51843. HEK293 Gal4-DAX1 luciferase reporter, luminescence. inhibition, % at 6.75 µM. 340,000 tested, 0.99% active;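 active = inhibition above the mean over all tested compounds plus 3 SD, cut at about 4.2% in these data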;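 note: 0% = DAX1-transfected cells with DMSO and 100% = empty-vector control cells with DMSO; inhibition shows as a rise in luminescence from relieved DAX1 repression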
hgDAF12 conf – confirmation of H. glycines DAF-12 agonists; shares compounds with hgDAF-12 ag; HEK293 GAL4-hgDAF12 luciferase reporter, agonist mode; percent of butyrate response; activation, % at 6.8 µM; 3,300 tested, 80% active; AID 743050;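 active = mean activation over triplicate wells above the hit cutoff derived from the earlier primary screen, cut at about 11% in these data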;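 note: 0% = DMSO low control and 100% = 2 mM sodium butyrate high control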
LXRb DAF12 ctr – LXR-beta agonism as DAF-12 counter-screen | shares compounds with hgDAF-12 ag | HEK293 Gal4-LXR luciferase reporter, 24 h | activation, % at 6.8 µM | 3,300 tested, under 10 active;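 active = mean activation of the triplicate above a set limit carried over from the primary screen, none filed active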
Target sequence (P55055 whole entry, looked up, the tested form may be a part): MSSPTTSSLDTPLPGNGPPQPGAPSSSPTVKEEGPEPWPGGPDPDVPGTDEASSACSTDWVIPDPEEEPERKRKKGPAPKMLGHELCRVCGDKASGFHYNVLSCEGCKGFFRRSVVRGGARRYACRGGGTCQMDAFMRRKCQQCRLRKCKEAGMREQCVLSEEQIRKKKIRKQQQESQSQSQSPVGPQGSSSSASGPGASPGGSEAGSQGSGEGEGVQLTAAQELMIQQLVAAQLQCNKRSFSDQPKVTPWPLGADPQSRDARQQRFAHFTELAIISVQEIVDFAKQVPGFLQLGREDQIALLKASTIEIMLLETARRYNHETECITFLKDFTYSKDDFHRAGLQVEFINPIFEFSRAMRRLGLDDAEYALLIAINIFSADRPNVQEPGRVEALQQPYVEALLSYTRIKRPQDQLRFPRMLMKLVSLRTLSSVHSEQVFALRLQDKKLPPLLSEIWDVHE
Numbers without * were called inactive.

Screening COCCCNCCCCOc1ccc(OCc2ccccc2)cc1 returned hcDAF12 agonist 3, hgDAF-12 ag 6, DAX1 inh-1 1, ssDAF12 agonist -1 and DAX1 inh-2 0.
For Cc1csc(NC(=O)CSc2nsc(SCC(=O)Nc3nc(C)cs3)c2C#N)n1 the results were hcDAF12 agonist 4, hgDAF-12 ag 18*, DAX1 inh-1 3, ssDAF12 agonist 0, DAX1 inh-2 2, hgDAF12 conf 15* and LXRb DAF12 ctr 1.
For O=C(Nc1ccccc1)C1COc2ccccc2O1 (configuration not stated) the results were hcDAF12 agonist 3, hgDAF-12 ag 4, DAX1 inh-1 2, ssDAF12 agonist -1 and DAX1 inh-2 0.
For COc1cccc(NC(=O)Nc2nc3ncccn3c2-c2ccc(C)cc2)c1 the results were hcDAF12 agonist 0, hgDAF-12 ag 14*, DAX1 inh-1 0, ssDAF12 agonist 0, hgDAF12 conf 6 and LXRb DAF12 ctr 0.
For COc1ccc(N2Cc3ccccc3C2)cc1Cl the results were hcDAF12 agonist 0, hgDAF-12 ag 14*, DAX1 inh-1 -2, ssDAF12 agonist 0, DAX1 inh-2 0, hgDAF12 conf 6 and LXRb DAF12 ctr 0.
Cc1occc1C(=O)O/N=C(\N)c1ccccc1 was read as hcDAF12 agonist 5, hgDAF-12 ag 14*, DAX1 inh-1 3, ssDAF12 agonist 0, hgDAF12 conf 14* and LXRb DAF12 ctr 1.
`CCOc1cc(/C=N/NC(=O)c2cccnc2)ccc1OCc1ccc(C(=O)OC)o1` gave hcDAF12 agonist 0, hgDAF-12 ag 1, DAX1 inh-1 -1, ssDAF12 agonist -1 and DAX1 inh-2 0.
For Nc1nc(Nc2cccc(F)c2)nc2ccccc12 the results were hcDAF12 agonist 6.1*, hgDAF-12 ag 14*, DAX1 inh-1 1, ssDAF12 agonist 0, DAX1 inh-2 3, hgDAF12 conf 16* and LXRb DAF12 ctr 1.
`O=C(N/N=C/c1ccc[nH]1)c1c[nH]c2ccccc12` gave hcDAF12 agonist 0, hgDAF-12 ag -1, DAX1 inh-1 1, ssDAF12 agonist 0 and DAX1 inh-2 1.
`CC(C)C(=O)OCC(=O)Nc1ccc(N=Nc2ccccc2)cc1` gave hcDAF12 agonist 2, hgDAF-12 ag 16*, DAX1 inh-1 3, ssDAF12 agonist -1, DAX1 inh-2 3, hgDAF12 conf 17* and LXRb DAF12 ctr 1.
`O=C(Cn1c(=O)c(=O)n(Cc2ccccc2)c2ccc(Cl)cc21)Nc1cccc(F)c1` gave hcDAF12 agonist -1, hgDAF-12 ag 26*, DAX1 inh-1 0, ssDAF12 agonist 0, DAX1 inh-2 1, hgDAF12 conf 0 and LXRb DAF12 ctr 0.
CCOC(=O)CC[C@H]1CC[C@]2(CCCN(C(=O)c3cccnc3)C2)O1 was read as hcDAF12 agonist -1, hgDAF-12 ag 3, DAX1 inh-1 0 and ssDAF12 agonist 0.
Screening CCOC(=O)[C@@]12CN(C(=O)OC(C)(C)C)CC=C1N(Cc1ccc(OC)cc1)C(=O)[C@H]2CC(=O)NCc1ccccc1 returned hcDAF12 agonist 0, hgDAF-12 ag -3, DAX1 inh-1 -1 and ssDAF12 agonist -2.
Screening CC(C)Cn1c(-c2cccs2)nc2ccccc21 returned hcDAF12 agonist -1, hgDAF-12 ag 2, DAX1 inh-1 0, ssDAF12 agonist -1 and DAX1 inh-2 -2.
COc1cc(OC)cc(C(=O)NC(=S)NNC(=O)c2cnccn2)c1 was read as hcDAF12 agonist -1, hgDAF-12 ag 1, DAX1 inh-1 0, ssDAF12 agonist -2 and DAX1 inh-2 1.
Screening c1csc(-c2nc3ccccc3[nH]2)c1 returned hcDAF12 agonist 1, hgDAF-12 ag 7, DAX1 inh-1 1, ssDAF12 agonist -1 and DAX1 inh-2 0.
Screening Cc1csc2nc(CSc3nc4ccccc4o3)cn12 returned hcDAF12 agonist 0, hgDAF-12 ag 13*, DAX1 inh-1 1, ssDAF12 agonist 0, DAX1 inh-2 1, hgDAF12 conf 8 and LXRb DAF12 ctr 0.
`N#Cc1ccc2nc(-c3ccc(CN4CCC(c5nc6ccccc6[nH]5)CC4)cc3)c(-c3ccccc3)nc2c1` gave hcDAF12 agonist -3, hgDAF-12 ag -2, DAX1 inh-1 -3 and ssDAF12 agonist -2.
O=C(Nc1cc(Cl)ccc1N1CCOCC1)c1ccc(Br)o1 was read as hcDAF12 agonist 0, hgDAF-12 ag 1, DAX1 inh-1 -1, ssDAF12 agonist -1 and DAX1 inh-2 0.
Screening CC(C)[C@H](NC(=O)[C@H](C)NC(=O)OC(C)(C)C)C(=O)N1CCC2CCN(Cc3ccccc3)CC21 (some centres not stated) returned hcDAF12 agonist 0, hgDAF-12 ag -3, DAX1 inh-1 -2 and ssDAF12 agonist -1.
For CCC(C)c1ccc(NC(=O)NCc2cccnc2)cc1 (configuration not stated) the results were hcDAF12 agonist 0, hgDAF-12 ag -2, DAX1 inh-1 -1, ssDAF12 agonist -1 and DAX1 inh-2 0.
For Cc1ccc(NC(=O)c2cncc(Br)c2)c(O)c1 the results were hcDAF12 agonist 6.2*, hgDAF-12 ag 16*, DAX1 inh-1 3, ssDAF12 agonist 0, DAX1 inh-2 2, hgDAF12 conf 17* and LXRb DAF12 ctr 0.
Screening CCOC(=O)Nc1ccc2c(c1)C(=NO)c1ccccc1-2 returned hcDAF12 agonist 4, hgDAF-12 ag 18*, DAX1 inh-1 3, ssDAF12 agonist 1, DAX1 inh-2 3, hgDAF12 conf 13* and LXRb DAF12 ctr 1.
COC(=O)c1ccccc1Oc1ccc(NC(=O)c2ccco2)cc1 was read as hcDAF12 agonist -1, hgDAF-12 ag 13*, DAX1 inh-1 0, ssDAF12 agonist -1, DAX1 inh-2 3, hgDAF12 conf -2 and LXRb DAF12 ctr 0.
For COc1ccc2nc(N(CCN(C)C)C(=O)c3ccc4ncsc4c3)sc2c1 the results were hcDAF12 agonist 6.0*, hgDAF-12 ag 14*, DAX1 inh-1 3.9*, ssDAF12 agonist 0, DAX1 inh-2 0, hgDAF12 conf 19* and LXRb DAF12 ctr 1.
Screening CCOC(=O)c1ccc(NCc2nc3ccccc3[nH]2)cc1 returned hcDAF12 agonist 5, hgDAF-12 ag 15*, DAX1 inh-1 3, ssDAF12 agonist 0, DAX1 inh-2 1, hgDAF12 conf 5 and LXRb DAF12 ctr 0.
COc1cccc2c1C(=O)O/C2=C/c1ccc2c(c1)OCO2 was read as hcDAF12 agonist 5, hgDAF-12 ag 16*, DAX1 inh-1 4, ssDAF12 agonist 1.2*, DAX1 inh-2 4, hgDAF12 conf 14* and LXRb DAF12 ctr 1.
For O=C(Nc1ccc(Cl)c(Cl)c1)C1CCCN(c2nnc(-n3cccc3)s2)C1 (configuration not stated) the results were hcDAF12 agonist -2, hgDAF-12 ag -3, DAX1 inh-1 0 and ssDAF12 agonist -1.
